{"source": "PubChem BioAssay (NCATS)", "key": {"[1]": {"biological_target": "Cytochrome P450 3A4 (Homo sapiens) (UniProt P08684)", "sequence (P08684 whole entry, looked up)": "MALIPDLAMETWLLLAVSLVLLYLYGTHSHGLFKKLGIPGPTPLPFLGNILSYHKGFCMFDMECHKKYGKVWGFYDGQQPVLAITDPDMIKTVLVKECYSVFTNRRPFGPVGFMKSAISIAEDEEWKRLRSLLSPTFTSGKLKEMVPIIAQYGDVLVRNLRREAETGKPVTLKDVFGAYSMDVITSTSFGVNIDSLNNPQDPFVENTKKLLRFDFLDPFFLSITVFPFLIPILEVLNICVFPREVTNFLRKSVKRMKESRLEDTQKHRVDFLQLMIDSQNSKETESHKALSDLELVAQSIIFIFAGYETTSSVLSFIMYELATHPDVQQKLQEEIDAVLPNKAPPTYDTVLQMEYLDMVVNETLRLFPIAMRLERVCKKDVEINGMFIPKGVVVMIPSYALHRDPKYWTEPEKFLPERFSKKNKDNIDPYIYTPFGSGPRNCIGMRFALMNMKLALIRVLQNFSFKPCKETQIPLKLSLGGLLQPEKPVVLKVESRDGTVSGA", "assay": "qHTS Assay for Inhibitors and Substrates of Cytochrome P450 3A4 (AID 884); note: nearly all actives have a fitted effect of over 50% in size", "outline": "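Luminescent readout of luciferin produced by CYP3A4 (20 nM) dealkylation of Luciferin-PPXE, 25 uM (its KM). NADPH-driven reaction ran 60 min at RT after 10 min compound preincubation; data scaled to 57 uM ketoconazole as 100% inhibition.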"}, "[2]": {"assay": "Confirmation and Secondary Assay for Modulators of Hemoglobin Beta Chain Splicing at IVS2 654 locus (AID 910)", "outline": "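Readout: per-well total peak green fluorescence (488 nm ex, 500–520 nm em) from objects 5–250 µm, reflecting correct splicing of an EGFP-654 reporter. Compounds were applied for 2 days at 37 °C to overnight-plated HeLa EGFP-654 cells; controls were DMSO and 500 nM IVS2-654 PNA.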"}, "[3]": {"assay": "Confirmation and Secondary Assay for Modulators of Hemoglobin Beta Chain Splicing at IVS2 705 locus (AID 930)", "outline": "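HeLa cells stably carrying EGFP interrupted by mutant beta-globin IVS2-705 intron (CMV-driven) were seeded at 500 cells/well, treated next day with compound for 2 days at 37C; corrected splicing restores EGFP, read as total peak GFP intensity per well.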"}, "[4]": {"assay": "qHTS Assay for Lipid Storage Modulators (AID 1519; calls by dose curve)", "conditions": "Drosophila S3 cells, BODIPY lipid droplet/cell ratio, laser cytometry, cells loaded with oleic acid", "outline": "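Cells seeded at 5,000 per well were treated with compounds over a concentration series and loaded with oleic acid (400 uM, as added). Lipid droplet fluorescence (488 nm excitation, 500-530 nm channel) was read by laser-scanning cytometry and normalized to 20 uM Triacsin C.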"}, "[5]": {"biological_target": "Luciferin 4-monooxygenase (Photinus pyralis) (UniProt P08659)", "sequence (P08659 whole entry, looked up)": "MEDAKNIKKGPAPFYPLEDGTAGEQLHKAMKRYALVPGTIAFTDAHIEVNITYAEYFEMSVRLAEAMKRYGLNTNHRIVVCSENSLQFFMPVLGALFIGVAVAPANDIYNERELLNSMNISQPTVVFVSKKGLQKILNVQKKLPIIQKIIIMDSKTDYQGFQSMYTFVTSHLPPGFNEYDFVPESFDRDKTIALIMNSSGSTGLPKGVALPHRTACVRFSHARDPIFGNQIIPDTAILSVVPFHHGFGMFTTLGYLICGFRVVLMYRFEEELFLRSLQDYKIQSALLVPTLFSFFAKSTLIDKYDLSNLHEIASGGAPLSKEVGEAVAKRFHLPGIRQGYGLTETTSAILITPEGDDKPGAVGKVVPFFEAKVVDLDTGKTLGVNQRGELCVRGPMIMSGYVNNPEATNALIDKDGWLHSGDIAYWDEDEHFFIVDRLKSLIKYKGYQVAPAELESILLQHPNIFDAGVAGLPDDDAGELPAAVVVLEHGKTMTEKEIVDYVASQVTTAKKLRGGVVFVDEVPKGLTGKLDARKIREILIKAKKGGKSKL", "assay": "Biochemical firefly luciferase enzyme assay for NPC (AID 624030); note: nearly all actives have a fitted effect of over 70% in size", "outline": "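Direct inhibition of firefly luciferase enzyme (10 nM final, 50 mM Tris Acetate) assessed by luminescence within 5 minutes. Percent activity scaled between DMSO and PTC124 positive control, with concentration-effect curves classified by fit quality and response.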"}, "[6]": {"assay": "S16 Schwann cell viability assay (CellTiter-Glo assay) (AID 624031);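 note: cellular ATP luminescence as a viability measure; nearly all actives have a fitted effect of over 70% in size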", "outline": "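Native S16 rat Schwann cells in DMEM/10% FBS without phenol red were incubated overnight, then exposed to compounds for 24 h at 37 °C/5% CO2. Viability was read as ATP luminescence (CellTiter-Glo), normalized to no-cell wells and DMSO (0%).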"}, "[7]": {"assay": "S16 Schwann cell PMP22 intronic element firefly luciferase assay (AID 624032); note: nearly all actives have a fitted effect of over 30% in size", "outline": "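Luciferase reporter of PMP22 intronic-element expression in stably transfected S16 rat Schwann cells, read by ONE-Glo luminescence after 24 h compound exposure at 37 C. Activity scaled between DMSO (0%) and positive-control PTC124; concentration-effect curves quality-classified.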"}, "[8]": {"assay": "S16 Schwann cell PMP22 intronic element beta-lactamase assay (AID 624044; calls by dose curve; note: nearly all actives have a fitted effect of over 15% in size)", "outline": "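Beta-lactamase reporter under a PMP22 intronic regulatory element in stable S16 rat Schwann cells; 24 h compound exposure. 460 nm blue signal normalized between DMSO (0%) and potassium clavulanate, with 535 nm FRET tracking viability; curves classed by r2 and response.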"}, "7G8": {"tested_on": "7G8", "assay": "qHTS profiling for inhibitors of Plasmodium falciparum proliferation (AID 504749); note: nearly all actives have a fitted effect of over 60% in size; note: potency is the fitted concentration of half-maximal effect", "conditions": "P. falciparum in erythrocytes, SYBR Green DNA, 72 h; series mostly up to 12.8 µM", "outline": "(§1)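 SYBR Green fluorescence of parasite DNA, read after lysis and overnight dark incubation, measured growth over 72 h in erythrocyte culture at 0.3% parasitemia and 2.5% hematocrit. Data normalised to DMSO and 0.29 uM artemisinin, with plate-drift correction.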"}, "CP191": {"tested_on": "CP191", "assay": "qHTS profiling for inhibitors of Plasmodium falciparum proliferation (AID 504749)", "conditions": "P. falciparum in erythrocytes, SYBR Green DNA, 72 h; series mostly up to 12.8 µM", "outline": "as §1"}, "CP192": {"tested_on": "CP192", "assay": "qHTS profiling for inhibitors of Plasmodium falciparum proliferation (AID 504749)", "conditions": "P. falciparum in erythrocytes, SYBR Green DNA, 72 h; series mostly up to 12.8 µM", "outline": "as §1"}, "CP194": {"tested_on": "CP194", "assay": "qHTS profiling for inhibitors of Plasmodium falciparum proliferation (AID 504749)", "conditions": "P. falciparum in erythrocytes, SYBR Green DNA, 72 h; series mostly up to 12.8 µM", "outline": "as §1"}, "CP201": {"tested_on": "CP201", "assay": "qHTS profiling for inhibitors of Plasmodium falciparum proliferation (AID 504749)", "conditions": "P. falciparum in erythrocytes, SYBR Green DNA, 72 h; series mostly up to 12.8 µM", "outline": "as §1"}, "CP203": {"tested_on": "CP203", "assay": "qHTS profiling for inhibitors of Plasmodium falciparum proliferation (AID 504749)", "conditions": "P. falciparum in erythrocytes, SYBR Green DNA, 72 h; series mostly up to 12.8 µM", "outline": "as §1"}, "CP211": {"tested_on": "CP211", "assay": "qHTS profiling for inhibitors of Plasmodium falciparum proliferation (AID 504749)", "conditions": "P. falciparum in erythrocytes, SYBR Green DNA, 72 h; series mostly up to 12.8 µM", "outline": "as §1"}, "CP215": {"tested_on": "CP215", "assay": "qHTS profiling for inhibitors of Plasmodium falciparum proliferation (AID 504749)", "conditions": "P. falciparum in erythrocytes, SYBR Green DNA, 72 h; series mostly up to 12.8 µM", "outline": "as §1"}, "CP262": {"tested_on": "CP262", "assay": "qHTS profiling for inhibitors of Plasmodium falciparum proliferation (AID 504749)", "conditions": "P. falciparum in erythrocytes, SYBR Green DNA, 72 h; series mostly up to 12.8 µM", "outline": "as §1"}, "CP266": {"tested_on": "CP266", "assay": "qHTS profiling for inhibitors of Plasmodium falciparum proliferation (AID 504749)", "conditions": "P. falciparum in erythrocytes, SYBR Green DNA, 72 h; series mostly up to 12.8 µM", "outline": "as §1"}, "CP268": {"tested_on": "CP268", "assay": "qHTS profiling for inhibitors of Plasmodium falciparum proliferation (AID 504749)", "conditions": "P. falciparum in erythrocytes, SYBR Green DNA, 72 h; series mostly up to 12.8 µM", "outline": "as §1"}, "CP269": {"tested_on": "CP269", "assay": "qHTS profiling for inhibitors of Plasmodium falciparum proliferation (AID 504749)", "conditions": "P. falciparum in erythrocytes, SYBR Green DNA, 72 h; series mostly up to 12.8 µM", "outline": "as §1"}, "CP291": {"tested_on": "CP291", "assay": "qHTS profiling for inhibitors of Plasmodium falciparum proliferation (AID 504749)", "conditions": "P. falciparum in erythrocytes, SYBR Green DNA, 72 h; series mostly up to 12.8 µM", "outline": "as §1"}, "CP305": {"tested_on": "CP305", "assay": "qHTS profiling for inhibitors of Plasmodium falciparum proliferation (AID 504749)", "conditions": "P. falciparum in erythrocytes, SYBR Green DNA, 72 h; series mostly up to 12.8 µM", "outline": "as §1"}, "CP315": {"tested_on": "CP315", "assay": "qHTS profiling for inhibitors of Plasmodium falciparum proliferation (AID 504749)", "conditions": "P. falciparum in erythrocytes, SYBR Green DNA, 72 h; series mostly up to 12.8 µM", "outline": "as §1"}, "CP325": {"tested_on": "CP325", "assay": "qHTS profiling for inhibitors of Plasmodium falciparum proliferation (AID 504749)", "conditions": "P. falciparum in erythrocytes, SYBR Green DNA, 72 h; series mostly up to 12.8 µM", "outline": "as §1"}, "CP329": {"tested_on": "CP329", "assay": "qHTS profiling for inhibitors of Plasmodium falciparum proliferation (AID 504749)", "conditions": "P. falciparum in erythrocytes, SYBR Green DNA, 72 h; series mostly up to 12.8 µM", "outline": "as §1"}, "Dd2": {"tested_on": "Dd2", "assay": "qHTS profiling for inhibitors of Plasmodium falciparum proliferation (AID 504749)", "conditions": "P. falciparum in erythrocytes, SYBR Green DNA, 72 h; series mostly up to 12.8 µM", "outline": "as §1"}, "ICS": {"tested_on": "ICS", "assay": "qHTS profiling for inhibitors of Plasmodium falciparum proliferation (AID 504749)", "conditions": "P. falciparum in erythrocytes, SYBR Green DNA, 72 h; series mostly up to 12.8 µM", "outline": "as §1"}, "PC15": {"tested_on": "PC15", "assay": "qHTS profiling for inhibitors of Plasmodium falciparum proliferation (AID 504749)", "conditions": "P. falciparum in erythrocytes, SYBR Green DNA, 72 h; series mostly up to 12.8 µM", "outline": "as §1"}, "PC26": {"tested_on": "PC26", "assay": "qHTS profiling for inhibitors of Plasmodium falciparum proliferation (AID 504749)", "conditions": "P. falciparum in erythrocytes, SYBR Green DNA, 72 h; series mostly up to 12.8 µM", "outline": "as §1"}, "W2": {"tested_on": "W2", "assay": "qHTS profiling for inhibitors of Plasmodium falciparum proliferation (AID 504749)", "conditions": "P. falciparum in erythrocytes, SYBR Green DNA, 72 h; series mostly up to 12.8 µM", "outline": "as §1"}}, "note": "Records with an inconclusive call do not appear. A call without a number means that no potency is given here. Active and inactive are the calls of the source. Unless noted, calls come from the whole dose curve; as a rule, active = well fitted curve in the direction sought with a large enough effect; inconclusive = small, poorly fitted or top-dose-only effect, or another doubt; inactive = no such curve, though single readings can be large; an effect the other way counts as inactive or inconclusive."}
{"smiles": "COC1CC(O[C@H]2/C(C)=C/CC3CC(C[C@]4(CCC(C)C(C5CCCCC5)O4)O3)OC(=O)[C@H]3C=C(C)/C(=N/O)C4OC/C(=C\\C=C\\[C@@H]2C)[C@@]43O)OC(C)C1O", "note": "(some centres not stated)", "values": [{"measurement": "Potency", "setting": "[1]", "value": "inactive"}, {"measurement": "Potency", "setting": "[2]", "value": "inactive"}, {"measurement": "Potency", "setting": "[3]", "value": "inactive"}, {"measurement": "activity change, negative = inhibition", "setting": "[4]; at 57.5 µM (top of the series)", "value": "-12.3% (inactive)"}, {"measurement": "max response", "setting": "[4]; measured here: cell count channel max response", "value": 13.8, "unit": "%"}, {"measurement": "max response", "setting": "[4]; measured here: lipid channel max response", "value": -0.335, "unit": "%"}, {"measurement": "Potency", "setting": "[5]", "value": "inactive"}, {"measurement": "outcome", "setting": "[6]", "value": "inactive"}, {"measurement": "Potency", "setting": "[7]", "value": "inactive"}, {"measurement": "Potency", "setting": "[8]", "value": "inactive"}, {"measurement": "Potency", "setting": "7G8", "value": "12.6 µM (active)"}, {"measurement": "Potency", "setting": "CP191", "value": "10 µM (active)"}, {"measurement": "Potency", "setting": "CP192", "value": "inactive"}, {"measurement": "Potency", "setting": "CP194", "value": "inactive"}, {"measurement": "Potency", "setting": "CP201", "value": "inactive"}, {"measurement": "Potency", "setting": "CP203", "value": "inactive"}, {"measurement": "Potency", "setting": "CP211", "value": "inactive"}, {"measurement": "Potency", "setting": "CP215", "value": "inactive"}, {"measurement": "Potency", "setting": "CP262", "value": "inactive"}, {"measurement": "Potency", "setting": "CP266", "value": "inactive"}, {"measurement": "Potency", "setting": "CP268", "value": "inactive"}, {"measurement": "Potency", "setting": "CP269", "value": "inactive"}, {"measurement": "Potency", "setting": "CP291", "value": "inactive"}, {"measurement": "Potency", "setting": "CP305", "value": "inactive"}, {"measurement": "Potency", "setting": "CP315", "value": "inactive"}, {"measurement": "Potency", "setting": "CP325", "value": "inactive"}, {"measurement": "Potency", "setting": "CP329", "value": "inactive"}, {"measurement": "Potency", "setting": "Dd2", "value": "inactive"}, {"measurement": "Potency", "setting": "ICS", "value": "12.6 µM (active)"}, {"measurement": "Potency", "setting": "PC15", "value": "inactive"}, {"measurement": "Potency", "setting": "PC26", "value": "inactive"}, {"measurement": "Potency", "setting": "W2", "value": "13.5 µM (active)"}]}
